Assay results reported in the supplement of paper PMC6555819.

Key:
Assay in all cases: PBM binding z-score (relative to random genomic background probes); higher = stronger binding; sequences stand for … in GC…GCGATTGACAGCGTAGAATGAAGG
[1] = system: FXR:RXRa (NR concentration 270 nM, RXRa partner concentration 90 nM)
How it was run: (§1)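 Random background probes are the reference for binding z-scores. These scores derive from regression-normalized fluorescence on custom Agilent 4×180K protein-binding microarrays incubated 1 h with ligand-free nuclear receptor dimers. Binding was detected with antibodies against each partner (one per run).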

[2] = system: LXRa:RXRa (NR concentration 270 nM, RXRa partner concentration 90 nM)
How it was run: as §1

[3] = system: LXRa homodimer (NR concentration 270 nM)
How it was run: as §1

[4] = system: LXRb:RXRa (NR concentration 270 nM, RXRa partner concentration 90 nM)
How it was run: as §1

[5] = system: LXRb homodimer (NR concentration 270 nM)
How it was run: as §1

[6] = system: PPARa:RXRa (NR concentration 270 nM, RXRa partner concentration 90 nM)
How it was run: as §1

[7] = system: PPARg:RXRa (NR concentration 180 nM, RXRa partner concentration 90 nM)
How it was run: as §1

[8] = system: PPARg:RXRa 270nM:90nM, anti-RXR (NR concentration 270 nM, RXRa partner concentration 90 nM)
How it was run: as §1

[9] = system: PPARg:RXRa 30nM:10nM, anti-RXR (NR concentration 30 nM, RXRa partner concentration 10 nM)
How it was run: as §1

[10] = system: PPARg:RXRa 90nM:30nM, anti-RXR (NR concentration 90 nM, RXRa partner concentration 30 nM)
How it was run: as §1

[11] = system: PPARg:RXRa DBDmut IVT, anti-RXR (DBD mutation: RXRa K156A/R161A, NR concentration 270 nM, RXRa partner concentration 90 nM)
How it was run: as §1

[12] = system: PPARg:RXRa IVT, anti-PPARg (NR concentration 270 nM, RXRa partner concentration 90 nM)
How it was run: as §1

[13] = system: PPARg DBDmut:RXRa IVT, anti-PPARg (DBD mutation: PPARg1 K132A/R137A, NR concentration 270 nM, RXRa partner concentration 90 nM)
How it was run: as §1

[14] = system: PPARg DBDmut IVT, anti-PPARg (DBD mutation: PPARg1 K132A/R137A, NR concentration 270 nM)
How it was run: as §1

[15] = system: PPARg homodimer (NR concentration 180 nM)
How it was run: as §1

[16] = system: PXR:RXRa (NR concentration 270 nM, RXRa partner concentration 90 nM)
How it was run: as §1

[17] = system: PXR homodimer (NR concentration 270 nM)
How it was run: as §1

[18] = system: RARa:RXR (NR concentration 270 nM, RXRa partner concentration 90 nM)
How it was run: as §1

[19] = system: RARa homodimer (NR concentration 270 nM)
How it was run: as §1

[20] = system: RARb:RXRa (NR concentration 270 nM, RXRa partner concentration 90 nM)
How it was run: as §1

Row | Sequence | PBM binding z-score [1] | PBM binding z-score [2] | PBM binding z-score [3] | PBM binding z-score [4] | PBM binding z-score [5] | PBM binding z-score [6] | PBM binding z-score [7] | PBM binding z-score [8] | PBM binding z-score [9] | PBM binding z-score [10] | PBM binding z-score [11] | PBM binding z-score [12] | PBM binding z-score [13] | PBM binding z-score [14] | PBM binding z-score [15] | PBM binding z-score [16] | PBM binding z-score [17] | PBM binding z-score [18] | PBM binding z-score [19] | PBM binding z-score [20]
1 | GCTAGGAGGACAAGGTCAGAGCTTTGTCCGTAGA | 1.46 | 1.37 | -0.572 | 0.865 | -0.916 | 2.36 | 0.985 | 1.44 | -0.224 | 0.93 | 1.13 | 1.17 | -0.92 | -1.52 | 0.32 | 1.57 | -0.305 | 1.89 | -1.07 | 3.41
2 | GGAACGTGGGCATTCGAGTTGATAGCATGGCGAT | -0.541 | -0.612 | -0.683 | -1.02 | -1.01 | -1.09 | 0.22 | -0.631 | -0.7 | -0.858 | -0.654 | -0.803 | -0.387 | -0.8 | -0.877 | -0.129 | -0.516 | -0.333 | -0.773 | -0.433
3 | AGTCAAAGTTAACTAGGTAACGTAAGATTCAGCT | -0.192 | 0.0304 | -0.49 | -0.0459 | -0.318 | 2.16 | 2.33 | 2.5 | 0.593 | 1.89 | 3.88 | 4.72 | 1 | 1.26 | 0.27 | -0.0411 | -0.0667 | 0.226 | 0.167 | 0.61
4 | ATATGTAGGTTACATCCGGGTCAATCAGGCTATG | 2.56 | 4.37 | 1.05 | 2.91 | 0.748 | 4.39 | 5.98 | 5.29 | 2.62 | 4.47 | 6.83 | 7.41 | 2.24 | 2 | 1.63 | 2.93 | 0.984 | 3.51 | 0.955 | 2.32
5 | CGTCAAAGTTCACGGTAACGTAACAGAAAGCAGC | 7.1 | 6.15 | 2.53 | 4.09 | 0.842 | 5.42 | 6.18 | 6.59 | 3.33 | 5.36 | 0.827 | 2.31 | 0.983 | 0.91 | 2.72 | 4.93 | 2.72 | 4.67 | 1.67 | 5.25
6 | CCTTACGTGTCACTGACAGGTTATAGCATTTGGA | 0.791 | 1.07 | 0.634 | 1.18 | 0.446 | 1.29 | 0.601 | 0.469 | 0.356 | 0.704 | 2.18 | 1.32 | 0.83 | 1.13 | 1.53 | 0.903 | 0.611 | 1.21 | 1.67 | 1.19
7 | CAAACTACGTCACGAAAGGTCAAAGTCGAATGAC | 5.17 | 6.32 | 6.22 | 5.7 | 2.44 | 5.11 | 3.01 | 4.1 | 1.58 | 3 | 0.398 | 2.49 | 1.4 | 1.92 | 3.68 | 5.52 | 1.91 | 6.35 | 2.63 | 4.43
8 | TCTTGAAGATCAAAGGTTAAGAAAGCCGAAGCCT | 1.84 | 2.29 | 0.0814 | 2.16 | -0.506 | 4.1 | 4.39 | 5.89 | 5.18 | 6.85 | 1.75 | 1.72 | 0.267 | 0.871 | 1.22 | 2.3 | 0.147 | 3.49 | 0.254 | 2.07
9 | AATACAGGGTCACTAGGCCAGAGTCGGTACGAAT | 6.27 | 4.74 | 0.695 | 3.82 | 0.88 | 5.61 | 8.1 | 6.36 | 3.03 | 5.2 | 4.04 | 5.73 | 1.74 | 1.6 | 2.69 | 3.08 | 0.172 | 4.13 | 1.14 | 4.1
10 | CCTACTGGGCCACGAAAGGTCTTTGATTCAGTGA | 0.186 | -0.153 | -0.487 | -0.225 | -1.08 | 1.31 | 1.84 | 1.99 | -0.0558 | 0.769 | 4.89 | 5.29 | 0.279 | -0.311 | 0.598 | 0.109 | -0.43 | 0.284 | -0.304 | 0.791
11 | GCAGACAGGTGAAAAGCAGGTAACTCAGGGTGGC | -0.224 | -0.0671 | -0.495 | -0.319 | -0.696 | 0.507 | 0.376 | 0.014 | -0.488 | -0.253 | 0.172 | 0.778 | -0.581 | -1.28 | -0.799 | -0.441 | -0.329 | 0.143 | -0.401 | 0.42
12 | AATACAGGGTCATCGTAGTCCAGAGTACGCACAG | 7.48 | 6.18 | 2.88 | 4.83 | 1.9 | 6.32 | 7.13 | 6.38 | 2.86 | 4.99 | 2.79 | 5.02 | 1.99 | 2.18 | 2.87 | 5.53 | 1.22 | 5.21 | 0.827 | 4.73
13 | ATATGTAGGTTAGCTGGGGTCATTCATACTAGGC | 4.61 | 5.73 | 3.67 | 5.14 | 1.97 | 5.1 | 5.98 | 5.23 | 3.12 | 4.83 | 6.88 | 6.57 | 2.9 | 2.72 | 3.41 | 6.71 | 4.4 | 6.18 | 2.13 | 3.28
14 | CAAACTAGGTCAACAGGTCAAAGTCCGCTTCCCG | 6.05 | 5.38 | 3.92 | 4.38 | 1.14 | 6.02 | 9.26 | 7.93 | 6.55 | 8.02 | 8.61 | 8.71 | 4.74 | 3.76 | 4.14 | 4.32 | 1.23 | 5.98 | 3.05 | 4.81
